Measured values from article PMC4336329 (PLoS ONE, 2015).
In all, about 310,000 compounds went through this assay and about 14,000 (4.5%) showed an effect of 50% or more. Effects have a minus sign here. The full list was thinned out, with strong results kept by preference.

Target: human ether-à-go-go-related gene (hERG) potassium channel (human, UniProt Q12809)
Test: primary screen, population patch clamp on CHO cells stably expressing hERG; higher = less effect of the substance
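Further: peak tail current of the secondary pulse compared with the same well before compound.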

Chain of human ether-à-go-go-related gene (hERG) potassium channel (Q12809 whole entry, looked up): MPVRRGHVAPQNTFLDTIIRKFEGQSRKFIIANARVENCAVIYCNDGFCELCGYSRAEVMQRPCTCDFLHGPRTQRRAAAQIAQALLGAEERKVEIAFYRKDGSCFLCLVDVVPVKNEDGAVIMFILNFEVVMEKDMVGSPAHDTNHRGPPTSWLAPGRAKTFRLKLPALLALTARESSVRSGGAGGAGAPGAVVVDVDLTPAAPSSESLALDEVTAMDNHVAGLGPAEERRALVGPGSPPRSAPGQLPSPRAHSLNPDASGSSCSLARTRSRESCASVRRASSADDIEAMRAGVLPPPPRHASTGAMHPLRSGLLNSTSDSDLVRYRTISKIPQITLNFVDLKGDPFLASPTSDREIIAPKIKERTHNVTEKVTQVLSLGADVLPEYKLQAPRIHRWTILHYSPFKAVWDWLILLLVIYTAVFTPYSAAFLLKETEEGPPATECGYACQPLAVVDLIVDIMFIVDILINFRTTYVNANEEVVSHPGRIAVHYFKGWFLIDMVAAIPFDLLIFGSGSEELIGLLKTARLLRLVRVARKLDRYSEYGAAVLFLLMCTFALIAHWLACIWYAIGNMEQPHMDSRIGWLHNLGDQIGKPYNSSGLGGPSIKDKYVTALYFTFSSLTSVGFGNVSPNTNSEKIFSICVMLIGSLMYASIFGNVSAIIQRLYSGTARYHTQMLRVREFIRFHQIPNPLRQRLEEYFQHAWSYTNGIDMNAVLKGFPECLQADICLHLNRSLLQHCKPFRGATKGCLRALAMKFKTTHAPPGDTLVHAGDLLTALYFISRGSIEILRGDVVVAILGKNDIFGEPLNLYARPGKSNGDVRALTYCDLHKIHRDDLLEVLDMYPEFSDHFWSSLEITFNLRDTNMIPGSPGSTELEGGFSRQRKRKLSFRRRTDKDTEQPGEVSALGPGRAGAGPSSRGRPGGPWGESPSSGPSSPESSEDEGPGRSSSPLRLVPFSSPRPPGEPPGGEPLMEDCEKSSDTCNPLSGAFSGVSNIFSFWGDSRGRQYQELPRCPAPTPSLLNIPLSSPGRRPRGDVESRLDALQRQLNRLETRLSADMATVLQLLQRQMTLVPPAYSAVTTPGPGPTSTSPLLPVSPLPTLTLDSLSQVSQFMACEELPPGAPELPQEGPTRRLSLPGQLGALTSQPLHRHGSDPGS

SMILES	hERG current change (%, negative = inhibition) at 10uM [%]
COc1ccc2ccccc2c1/C=N/N1C(=O)CSC1=S	16.7
Cc1oc2cc3c(C(=O)N4CCCCC4)c(C)oc3cc2c1C(=O)N1CCCCC1	5.17
OC(COC(c1ccccc1)c1ccccc1)CN1CCN(c2ccccn2)CC1 (stereo not shown)	-74.7
O=P(Nc1c(Cl)cccc1Cl)(c1ccccc1)c1nc2c(s1)CCCC2 (stereo not shown)	10
CCOC(=O)c1[nH]c2ccc(OC)cc2c1NC(=O)c1ccc2c(c1)OCO2	17.1
CCC(C)(C)n1nnnc1C(c1cc2ccc(OC)cc2[nH]c1=O)N1CCCCC1 (stereo not shown)	-26.3
Cc1ccccc1NS(=O)(=O)c1ccc2[nH]cc(C(=O)NCCCN3CCOCC3)c(=O)c2c1	14.5
O=C(NC1CC1)C1=C[C@@H](c2ccc(C(F)(F)F)cc2)C[C@@H](OCc2ccc(CO)cc2)O1	-63.2
O=C(NCc1ccco1)/C(=C\c1cccc([N+](=O)[O-])c1)NC(=O)c1ccco1	-64.7
CCN1CCN(CCCN(Cc2ccco2)C(=S)Nc2ccc(Cl)cc2)CC1	-64.2
CCc1ccc(Nc2n[n+](-c3ccccc3)c(-c3cccc(Cl)c3Cl)s2)cc1.[Cl-]	-1.43
CCCOC(=O)c1ccccc1C(=O)OCCC	-3.24
CCCCn1nnc(NC(=O)c2ccc(-c3cccc([N+](=O)[O-])c3)o2)n1	-68.5
C=CCc1ccc(OCCCCOc2ccc(C(=O)O)cc2)c(OC)c1	14
COc1ccc2c(c1)c(CC(=O)Nc1cccc(S(N)(=O)=O)c1)c(C)n2C(=O)c1ccc(Cl)cc1	1.02
COc1ccc(C(=O)C2CCCN(C(=O)c3cc(C)on3)C2)cc1F (stereo not shown)	-6.98
COc1cc(OC)c2nc(C)c3c(c2c1)N(c1ccc(O)cc1)CC3	-72.1
COc1ccc(C2=NN(C(=O)CCC(=O)O)C(c3ccc([N+](=O)[O-])cc3)C2)cc1 (stereo not shown)	10.2
Cc1cc(S(=O)(=O)Nc2ccc(C(=O)N3CCN(C(=O)c4ccco4)CC3)cc2)ccc1F	-64.4
CC(C(=O)Nc1cccc([N+](=O)[O-])c1)n1nnc2ccccc21 (stereo not shown)	-33.5
COc1ccc(-c2ccc(=O)n(Cc3ccccc3)n2)cc1	-5.74
O=C(CSc1nc2ccccc2n1Cc1ccccc1)N/N=C/c1ccccc1C(=O)O	-0.979
COc1ccccc1NS(=O)(=O)c1ccc(C)c(C(=O)NCC2(N(C)C)CCCCC2)c1	-42.9
COc1ccc(C2=Nn3c(nnc3-c3ccccn3)SC2)cc1	-34.3

SMILES	hERG current change (%, negative = inhibition) at 10uM [%]
CN(C)C(=O)c1cc2cc([N+](=O)[O-])ccc2s1	-38.9
Cc1cccc(C2NC(c3cccc(C)c3)C(C)C(=O)C2C)c1 (stereo not shown)	8.92
CC1CN(C(=O)CCC(=O)NCc2ccccc2)c2cc(Cl)ccc2O1 (stereo not shown)	-11.5
COCC1CCCCN1Cc1cn(-c2ccccc2)nc1-c1ccc2c(c1)OCO2 (stereo not shown)	-37.1
CC1(c2nnc(-c3ccncc3)o2)CC(c2c(Cl)cccc2Cl)=NO1 (stereo not shown)	-69.8
COc1ccc(NC(=O)CSc2nccn2Cc2ccco2)cc1OC	11.3
COc1ccc(CN2CCN(C3CCSCC3)CC2CCO)c(C)c1C (stereo not shown)	-51.1
COc1ccc(N2CCN(CC(=O)Nc3cc(C)on3)CC2)cc1.O=C(O)C(=O)O	0.616
O=C(NCc1ccccn1)C1CCCN(S(=O)(=O)c2ccccc2)C1 (stereo not shown)	10.9
O=C(CN1CCC(n2nnc3cc(C(F)(F)F)ccc32)CC1)N1CCc2ccccc21	-19.9
Cc1cc(C(=O)N/N=C/c2cc(Br)c(Br)o2)n[nH]1	16
O=C(NCCCCc1ccccc1)c1ccccc1Cl	-9.21
COc1ccc(CN2CCNC(=O)C2CC(=O)NCCCC2CCCC2)c(C)c1C (stereo not shown)	5.39
CCOc1ccccc1NC(=O)CSc1ccc2nnc(-c3cccnc3)n2n1	-61.9
O=C(Nc1ccccc1)N1CCC(c2nc(-c3ccc(S(=O)(=O)N4CCOCC4)cc3)no2)CC1	-4.94
COc1ccc(N2CCN(CC(=O)NCc3ccc(Cl)cc3)CC2)cc1	-55.7
CCCNC(=O)c1ccccc1N1CCN(CCCCN2C(=O)C3CCCCN3C2=O)CC1.Cl.O (stereo not shown)	-33.5
CCC1CCCCN1CCCNC(=O)CN1C(=O)CSc2ccc(S(=O)(=O)N3CCC(C)CC3)cc21 (stereo not shown)	-9.76
Cc1cc(CN2CCC(n3nccc3NC(=O)c3ccccc3Cl)CC2)cc(C)c1O	-74.2
Cl.OC(CN1C2=NCCN2c2ccccc21)c1ccc2c(c1)OCO2 (stereo not shown)	-63.6
COc1ccc(-n2nc(C(=O)NCC(=O)Nc3ccccn3)c3ccccc3c2=O)cc1	10.6
CCCOc1ccc(N2C(=O)CC(SCc3nc4ccccc4[nH]3)C2=O)cc1 (stereo not shown)	-41.2
COc1ccc(OC)c(CN2CCN(C(=O)CNC(=O)c3ccc(C(C)(C)C)cc3)CC2)c1	-53.9
COC(=O)c1ccccc1NC(=O)c1ccc(COc2ccc(C)c(C)c2)o1	11.9

SMILES	hERG current change (%, negative = inhibition) at 10uM [%]
Cc1cc(C)c(S(=O)(=O)NCC(c2cccnc2)N2CCN(Cc3ccccc3)CC2)c(C)c1 (stereo not shown)	-69.5
O=C(NC1CCCCC1)c1cc(S(=O)(=O)N2CCOCC2)c(Cl)cc1Cl	13.6
CC(C)N(O)C(=O)NC(C)(C)C	11.5
O=C(Nc1ccccc1)NC1CCN(Cc2ccccc2)CC1	-39.4
CCSc1oc(-c2ccco2)nc1S(=O)(=O)c1ccccc1	-12.8
CC(=O)CCn1cnc([N+](=O)[O-])n1	23
COc1ccc(C2=NN(C(=O)CN3CCCCC3)C(c3ccc(C)cc3)C2)cc1 (stereo not shown)	-54.9
CCCCCCCC(=O)Nc1cc(C(=O)NCc2ccc(C)cc2)ccc1N1CCC2(CC1)CC(c1cccc(Br)c1)=NO2	2.8
Cc1ccc(-c2csc3ncnc(N4CCN(Cc5ccccc5)CC4)c23)cc1	18
O=C(C1CCN(S(=O)(=O)c2ccccc2)CC1)N1CCN(Cc2ccc3c(c2)OCO3)CC1	-28.9
COc1ccc(CN2CCCC(N3CCN(c4cccc(Cl)c4)CC3)C2)cc1OC (stereo not shown)	-54.1
Br.CCn1c2c(c(=N)c3ccccc31)CCC2	5.12
CC(=O)Nc1ccc(NC(=O)C2CCCN(c3nnc(-n4cccc4)s3)C2)cc1 (stereo not shown)	7.44
O=c1c2ccccc2nc(CSc2ncnc3nc[nH]c23)n1-c1ccc(Cl)c(Cl)c1	5.27
O=C(c1ccc(-c2cccc(C(F)(F)F)c2)o1)N1CCN(c2ccccc2O)CC1	17.1
COc1cccc(CNC(=O)COC(=O)c2cc(Br)c(Br)s2)c1	14.8
COc1ccc(C(=O)N2CCC(C(=O)Nc3cccc(C)c3)CC2)cc1OC	-38.9
CC1CCN(CCCNC(=O)COc2cc(=O)n(C)c3ccccc23)CC1	8.58
O=C(Cc1ccc(F)cc1)N1CCN(c2ccc(F)cc2)CC1	0.483
Cc1cccn2c(=O)c3cc(C(=O)N(C)C)n(C)c3nc12	2.7
O=C(Nc1nccs1)c1ccc(S(=O)(=O)N2CCCCC2)cc1	3.29
CCOC(=O)c1ccc(NC(=O)C(=O)NCc2ccco2)cc1	15.7
Cc1ccc2cc3c(nc2c1)N(c1ccccc1)CC3	2.24
Cc1ccccc1Nc1nc(NCc2ccco2)c2ccccc2n1.Cl	-63.6

SMILES	hERG current change (%, negative = inhibition) at 10uM [%]
CC(C)/C=N\NC(=O)CCCCC(=O)N/N=C/C(C)C	6.11
COc1ccc(/C=C(/NC(=O)/C=C/c2ccccc2)C(=O)N2CCOCC2)cc1	-71.2
CN(C)c1cccc(C(=O)OC(C(=O)Nc2ccc(Cl)cc2C(F)(F)F)c2ccccc2)c1 (stereo not shown)	-3.78
O=C(CSc1nncn1-c1cccnc1)N(c1ccccc1)c1ccccc1	4.28
CSc1ncc(CN2CCN(C3CCCC3)C(CCO)C2)cn1 (stereo not shown)	-0.478
O=c1c2ccccc2nc(/C=C/c2cccc([N+](=O)[O-])c2)n1CCCO	-43
C#Cc1ccc([C@H]2C=C(C(=O)N3CCN(Cc4ccccc4)CC3)O[C@@H](OCC)[C@@H]2CCCO)cc1	-19.6
CC(C)NCCCOc1ccc(C(C)(C)c2ccccc2)cc1.O=C(O)C(=O)O	7.21
Cc1cccc(-n2cc(CN3CCN(Cc4nccn4C)CC3)c(-c3cccc(F)c3)n2)c1	2.98
COC(=O)c1ccc(CN2CCCCC2)cc1	1.45
CC12CCC(C(=O)NC3CCCCC3)([C@H](Br)C1=O)C2(C)C (stereo partly shown)	10.6
CC(=O)c1c(C)[nH]c(C(=O)COC(=O)c2ccc3c(=O)n4c(nc3c2)CCC4)c1C	-0.297
CCOC(=O)C1CCN(C(=O)CCn2c(=O)c3cccn3c3cccnc32)CC1	-33.2
N#C/C(C(=O)N1CCOCC1)=c1/s/c(=C\c2ccccn2)c(=O)n1-c1ccccc1	17.6
COCCN(C(=O)c1cc2c(s1)CCCCC2)c1c(N)n(CC(C)C)c(=O)[nH]c1=O	3.04
Cn1c(SCC(=O)NCc2ccco2)nnc1-c1cccs1	3.45
CCCOc1ccc(N2C(=O)CC(SC(=NCC)NCC)C2=O)cc1 (stereo not shown)	11.9
Cl.O=c1c(-c2ccccc2)coc2c(CN3CCCCC3)c(O)ccc12	14.6
Cc1cc(NS(=O)(=O)c2ccc(NC(=O)N[C@H](C(=O)O)C(C)C)cc2)no1	29.3
CC(=C/c1ccccc1)/C=C1/SC(N2CCOCC2)=NC1=O	-20.1
CN(C)S(=O)(=O)c1ccc(C(=O)NCC2(N3CCCCC3)CCCCC2)cc1	-1.46
COc1ccc(CC2(CO)CCN(Cc3ccncc3)CC2)cc1	-21.2
